Measurements published in PubChem BioAssay AID1053188 (Broad Institute, 2014).
“And” between values parts separate entries of the source, which are not always exact repeats. Identical values can stand only once. About 780 (0.94%) of roughly 83,000 compounds were called active.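 How the source made its calls: active means mean inhibition of at least 50% with a set share of replicates also reaching that level; inconclusive means no clear call, values can overlap the other calls; inactive means the rest.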 What follows is part of a selection rich in actives, with near analogues and random picks from the rest. More than one record can exist for a structure, and the calls need not agree.

Test: inhibitors of CD40-induced NF-kB signaling, primary screen, BL2 cells, luciferase reporter, single point (AID 1053188);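 further: 0% = neutral control wells and 100% = IKK inhibitor VII at 50 µM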
Settings: CD40L-induced, 4 h, stronger effect = higher value; at 10 µM unless noted

Question: Which inhibition does the source give for Cc1cc([N+](=O)[O-])nn1CC(=O)Nc1ccc(Cc2ccncc2)cc1 here?
Answer: Its inhibition is -4.38% (inactive).

Question: Which inhibition does the source give for O=C(COC(=O)c1ccccn1)NNC(=O)c1ccc([N+](=O)[O-])cc1 here?
Answer: Its inhibition is 0.903% (inactive).

Question: Which inhibition does the source give for Cc1ccc(S(=O)(=O)NCCC(=O)NNC(=O)C2COc3ccccc3O2)cc1 (centres undefined) here?
Answer: Its inhibition is -6.13% (inactive).

Question: With O=C(CCCCCCCC(=O)N1CCCCC1)N1CCCCC1 as the compound, how does the inhibition read?
Answer: The inhibition was -9.37% (inactive).

Question: For Cc1ccc2c(c1)c1ncn(CCC3=CCCCC3)c(=O)c1n2C, which inhibition is on record?
Answer: The inhibition was -13.8% (inactive).

Question: For CN1C(=O)c2cc(NS(=O)(=O)CC(F)(F)F)ccc2OC[C@H]2O[C@@H](CC(=O)NCc3ccc(Cl)c(Cl)c3)CC[C@@H]21, which inhibition is on record?
Answer: The inhibition was -2.48% [at 25 µM] (inactive).

Question: With CC(=O)Nc1ccc(-c2csc(NC(=O)Nc3ccccc3)n2)cc1 as the compound, how does the inhibition read?
Answer: Its inhibition is -27.4% (inactive).

Question: For O=C(Nc1ccccc1)Nc1nc2ccccc2s1, which inhibition is on record?
Answer: Its inhibition is -102% (inactive).

Question: For CS(=O)(=O)N1C[C@@H]2C(c3ccccc3)[C@H](C1)N2CC(F)(F)F (some centres undefined), which inhibition is on record?
Answer: The inhibition was 8.84% (inactive) and 23.5% (inactive).

Question: Which inhibition does the source give for CC(=O)c1c(C)[nH]c(C(=O)OCC(=O)Nc2c(C)n(C)n(-c3ccccc3)c2=O)c1C here?
Answer: Its inhibition is 6.04% (inactive).

Question: Which inhibition does the source give for Fc1ccc(-c2ccc(NCCN3CCOCC3)nn2)cc1 here?
Answer: Its inhibition is -11.3% (inactive).

Question: For CS(=O)(=O)N1CCN(CC(=O)NC2CCCC2)CC1, which inhibition is on record?
Answer: Its inhibition is 4.72% (inactive).

Question: With CCCC#Cc1ccc([C@@H]2[C@@H](C#N)N(C(=O)C3CCCC3)[C@@H]2CO)cc1 as the compound, how does the inhibition read?
Answer: Its inhibition is 4.81% (inactive).

Question: For CN(Cc1ccc2nsnc2c1)Cc1nc(Cc2cccc(F)c2)no1, which inhibition is on record?
Answer: Its inhibition is 3.82% (inactive).

Question: With CC(=O)Oc1ccc(-c2cccc(C(=O)N3CCCCC3)c2)cc1 as the compound, how does the inhibition read?
Answer: Its inhibition is -16.5% (inactive).

Question: Which inhibition does the source give for CC(C)NC(=O)N(C)C[C@H]1Oc2ccc(NS(C)(=O)=O)cc2C(=O)N(C)C[C@@H]1C here?
Answer: Its inhibition is 0.384% (inactive).

Question: Which inhibition does the source give for Cc1cccc(-c2ccc(C3[C@@H]4CN(C(=O)Nc5ccc(C(F)(F)F)cc5)C[C@H]3N4)cc2)c1 (some centres undefined) here?
Answer: Its inhibition is 55.5% (active).

Question: For CC(OC(=O)C1CC(=O)N(Cc2ccccc2)C1)C(=O)Nc1ccccc1[N+](=O)[O-] (centres undefined), which inhibition is on record?
Answer: Its inhibition is 7.76% (inactive).

Question: For N/C(=N\OC(=O)c1ccc([N+](=O)[O-])cc1)c1ccccn1, which inhibition is on record?
Answer: The inhibition was 68.1% (active).

Question: With C/C=C/c1cnc2c(c1)C(=O)N([C@@H](C)CO)C[C@@H](C)[C@@H](CN(C)C(=O)C1CCOCC1)O2 as the compound, how does the inhibition read?
Answer: Its inhibition is -23% [at 25 µM] (inactive).

Question: With CN(Cc1cccc2ncccc12)C(=O)CC1C(=O)NCCN1Cc1ccc(F)cc1 (centres undefined) as the compound, how does the inhibition read?
Answer: The inhibition was -2.82% (inactive).

Question: For C/C=C/c1ccc(C2[C@H]3CNC[C@@H]2N3CC2CCOCC2)cc1 (some centres undefined), which inhibition is on record?
Answer: Its inhibition is 9.41% (inactive).

Question: Which inhibition does the source give for N/C(=N\OC(=O)Cc1ccc([N+](=O)[O-])cc1)c1ccccn1 here?
Answer: The inhibition was 64.7% (active).

Question: With O=C(C[C@H]1C=C[C@@H](NC(=O)c2cnccn2)[C@H](CO)O1)NCc1ccccc1F as the compound, how does the inhibition read?
Answer: Its inhibition is 3.55% [at 25 µM] (inactive).

Question: For CCC(C)N(C(=O)COC(=O)c1nc(Cl)ccc1Cl)C1CCS(=O)(=O)C1 (centres undefined), which inhibition is on record?
Answer: Its inhibition is 3.49% (inactive).

Question: Which inhibition does the source give for CN(C)CCCN(C(=O)c1ccc(S(=O)(=O)N2CCCCCC2)cc1)c1nc2cc3c(cc2s1)OCCO3 here?
Answer: The inhibition was -0.778% (inactive).

Question: Which inhibition does the source give for COc1ccc(C(=O)Nc2cc(C)ccc2NC(=O)COc2ccccc2)cc1 here?
Answer: Its inhibition is -29.7% (inactive).

Question: Which inhibition does the source give for CN(C)CCNC(=O)c1ccc(Cl)c2cc3ccccc3nc12 here?
Answer: Its inhibition is 80.1% (active).

Question: For O=C(COC(=O)Cc1ccc([N+](=O)[O-])cc1)NC1CCCCCC1, which inhibition is on record?
Answer: Its inhibition is 2.86% (inactive).

Question: With CSc1ncccc1C(=O)NC1CCCCCC1 as the compound, how does the inhibition read?
Answer: Its inhibition is 3.02% (inactive).

Question: With Cc1cc(C(=O)COC(=O)C2CC2)c(C)n1-c1ccc(F)cc1 as the compound, how does the inhibition read?
Answer: Its inhibition is 79.9% (active).

Question: Which inhibition does the source give for COc1ccccc1C(=O)NC(CCSC)C(=O)N1CCN(C(C)=O)CC1 (centres undefined) here?
Answer: Its inhibition is 7.42% (inactive).

Question: Which inhibition does the source give for O=C(Nc1ccc2c(c1)OCCO2)c1ccncc1 here?
Answer: The inhibition was -42.5% (inactive).

Question: For COC(=O)C1=C(N)Oc2c(oc(CO)cc2=O)C1c1c(F)cccc1Cl (centres undefined), which inhibition is on record?
Answer: The inhibition was 1.5% (inactive).

Question: For O=C(Nc1ccccn1)C1CCN(S(=O)(=O)c2ccc3c(c2)OCCO3)CC1, which inhibition is on record?
Answer: The inhibition was -48.7% (inactive).

Question: With Cc1ccc(S(=O)(=O)N(C)CC(=O)NCCc2c[nH]c3ccccc23)cc1 as the compound, how does the inhibition read?
Answer: The inhibition was 12.5% (inactive).

Question: Which inhibition does the source give for CCCN1[C@H](CO)[C@H](c2ccc(C#CC3CCCCC3)cc2)[C@@H]1CNC(=O)C1CC1 here?
Answer: The inhibition was -8.21% [at 25 µM] (inactive).

Question: Which inhibition does the source give for CS(=O)(=O)Nc1ccc2c(c1)[C@H]1C[C@@H](CC(=O)NCCc3ccccc3)O[C@@H](CO)[C@H]1O2 here?
Answer: The inhibition was -1.64% [at 25 µM] (inactive).

Question: Which inhibition does the source give for CC(C)c1nc(-c2ccccn2)no1 here?
Answer: The inhibition was -17.2% (inactive).

Question: Which inhibition does the source give for C[C@@H]1CN([C@@H](C)CO)C(=O)c2cc(C#CCc3ccccc3)cnc2O[C@@H]1CN(C)C(=O)C1CCOCC1 here?
Answer: The inhibition was 65% [at 25 µM] (active).

Question: Which inhibition does the source give for COc1ccc(NC(=O)Nc2ccc3c(c2)C(=O)N([C@@H](C)CO)C[C@H](C)[C@H](CN(C)Cc2ccc(C(F)(F)F)cc2)OCCCC[C@H](C)O3)cc1 here?
Answer: The inhibition was 8.72% (inactive).

Question: For O=C(CSc1nnc(-c2ccc([N+](=O)[O-])cc2)o1)Nc1ccccn1, which inhibition is on record?
Answer: Its inhibition is -47.6% (inactive).

Question: Which inhibition does the source give for C=C(C)C[C@H]1CCn2cc(nn2)COCCNC1=O here?
Answer: Its inhibition is 4.24% [at 25 µM] (inactive).

Question: With C/C=C/c1ccc(C2[C@H]3CNC[C@@H]2N3Cc2cccc(F)c2)cc1 (some centres undefined) as the compound, how does the inhibition read?
Answer: Its inhibition is 0.374% (inactive) and -2.51% (inactive).

Question: With CC(C)NC(=O)N(C)C[C@H]1OCc2ccccc2-c2c(n(C)c3ccccc23)C(=O)N([C@H](C)CO)C[C@@H]1C as the compound, how does the inhibition read?
Answer: The inhibition was -3.58% (inactive).

Question: Which inhibition does the source give for CC(C)NC(=O)N(C)C[C@H]1Oc2ccc(N(C)C)cc2CC(=O)N(C)C[C@@H]1C here?
Answer: Its inhibition is 6.49% (inactive).

Question: With Cc1cccc(CN2CCN(Cc3cnn(-c4ccccc4F)c3)CC2CCO)n1 (centres undefined) as the compound, how does the inhibition read?
Answer: The inhibition was -1.95% (inactive).

Question: With O=C(Cn1cnc([N+](=O)[O-])n1)NCCc1ccccc1 as the compound, how does the inhibition read?
Answer: The inhibition was -4.08% (inactive).

Question: For O=C(NC1=CC(=O)c2ccccc2C1=O)c1ccccc1, which inhibition is on record?
Answer: Its inhibition is 97.7% (active).

Question: Which inhibition does the source give for Cc1cccn2c(CNCC(C)Oc3cccnc3)c(C(=O)N3CCOCC3)nc12 (centres undefined) here?
Answer: The inhibition was 9.25% (inactive).

Question: With CSCCC(NC(=O)c1ccco1)C(=O)NCCc1ccc(F)cc1 (centres undefined) as the compound, how does the inhibition read?
Answer: Its inhibition is 0.567% (inactive).

Question: For Cc1ccc(S(=O)(=O)N2CCN(C(=O)Cc3sc(C)nc3-c3ccc(F)cc3)CC2)c(C)c1, which inhibition is on record?
Answer: Its inhibition is -8.23% (inactive).

Question: Which inhibition does the source give for Cc1onc(-c2ccccc2)c1-c1nnc(COC(=O)c2ccc(N(C)C)cc2)o1 here?
Answer: The inhibition was 27.4% (inactive).

Question: For O=C(NCCCN1CCCC1=O)c1ccc(S(=O)(=O)Nc2ccccc2)cc1, which inhibition is on record?
Answer: The inhibition was 4.15% (inactive).

Question: With COc1ccc(CCNC(=O)CN(c2ccccc2)S(=O)(=O)c2ccccc2)cc1 as the compound, how does the inhibition read?
Answer: The inhibition was 11.3% (inactive).

Question: For CC(OC(=O)CNC(=O)c1ccc(Cl)c([N+](=O)[O-])c1)C(=O)NCc1ccco1 (centres undefined), which inhibition is on record?
Answer: The inhibition was 21.2% (inactive).

Question: For NC(N)=N/N=C/c1ccc(OCc2ccc(Cl)cc2Cl)cc1, which inhibition is on record?
Answer: Its inhibition is 83.8% (active).

Question: With O=C(Nc1ccc(Cl)cc1)Nc1nnc(/C=C/c2ccccc2)s1 as the compound, how does the inhibition read?
Answer: Its inhibition is -0.929% (inactive).

Question: Which inhibition does the source give for CC(C)C[C@H](NC(=O)Nc1cccc(C(F)(F)F)c1)C(=O)O here?
Answer: Its inhibition is 17.4% (inactive).

Question: With O=C(Nc1ccccc1)c1nnsc1S(=O)(=O)c1ccc(Cl)cc1 as the compound, how does the inhibition read?
Answer: Its inhibition is 96.6% (active).

Question: Which inhibition does the source give for CCOC(=O)C1(C)NC(c2ccco2)C2C(=O)N(c3ccccc3)C(=O)C21 (centres undefined) here?
Answer: The inhibition was -6.84% (inactive).

Question: For Cc1ccc(CNC(=O)COC(=O)C2CCC2)cc1, which inhibition is on record?
Answer: Its inhibition is -4.82% (inactive).

Question: With COc1ccccc1C(=O)NC(=O)COC(=O)C1CC1 as the compound, how does the inhibition read?
Answer: Its inhibition is -63% (inactive).

Question: Which inhibition does the source give for Cc1cccc(-n2c(=O)c3c(C)c(C)sc3n(CC(N)=O)c2=O)c1 here?
Answer: Its inhibition is 0.549% (inactive).

Question: Which inhibition does the source give for CC[C@H]1CN2CCc3cc(OC)c(OC)cc3[C@@H]2C[C@@H]1C[C@H]1NCCc2cc(OC)c(OC)cc21 here?
Answer: The inhibition was 89.6% (active).

Question: With O=C(Nc1ccc2c(c1)OCCO2)C1CCCN(c2ncccn2)C1 (centres undefined) as the compound, how does the inhibition read?
Answer: Its inhibition is -6.73% (inactive).

Question: For CCOC(=O)C1(Cc2cccc(OC)c2)CCN(Cc2csc(C(C)=O)c2)CC1, which inhibition is on record?
Answer: The inhibition was 21.6% (inactive).

Question: With COc1ccc2c(c1)c(=Cc1ccc(N(C)C)cc1)c1cc(-c3ccccc3)[n+](C)n12 as the compound, how does the inhibition read?
Answer: Its inhibition is 104% (active).

Question: For O=C(Cc1ccccn1)N1CC(=O)N2[C@H](CO)[C@@H](c3ccc(C#CC4CCCC4)cc3)[C@H]2C1, which inhibition is on record?
Answer: Its inhibition is -16.2% (inactive).

Question: Which inhibition does the source give for COc1cccc(CNCCc2c[nH]c3ccccc23)c1OCc1ccccc1F here?
Answer: Its inhibition is 70.6% (active).

Question: For CCNC(=O)C1(C)CCCN1C(=O)c1ccc(N(C)C)cc1 (centres undefined), which inhibition is on record?
Answer: Its inhibition is -1.06% (inactive).

Question: Which inhibition does the source give for O=C(Nc1ccc(N2CCCCC2)cc1)c1cc(S(=O)(=O)N2CCOCC2)ccc1F here?
Answer: Its inhibition is -16.8% (inactive).

Question: With Cn1cnc(S(=O)(=O)N2C[C@@H]3N[C@H](C2)C3c2ccc(-c3ccccc3F)cc2)c1 (some centres undefined) as the compound, how does the inhibition read?
Answer: The inhibition was 52.9% [at 25 µM] (active) and 10.8% [at 25 µM] (inactive).

Question: With Cc1nnsc1C(=O)N/N=C/c1ccccc1Cl as the compound, how does the inhibition read?
Answer: Its inhibition is 25% (inactive).
